Holding throughout (format): functional
For test [1], the target named is Solute carrier family 2, facilitated glucose transporter member 1 (Homo sapiens) (UniProt P11166). The test is described as follows: ST_JUDE_LEISH: Cytotoxicity at 2uM final concentration against transgenic Leishmania Mexicana promastigotes LmGLUT1 that are glucose transport deficient and complemented with the human glucose transporter GLUT1. Activity is measured by DNA content using SYBR green in vitro.

For test [2], the target named is Hexose transporter 1 (Plasmodium falciparum) (UniProt O97467). Nature of the test: ST_JUDE_LEISH: Cytotoxicity at 2uM final concentration against transgenic Leishmania Mexicana promastigotes LmPfHT that are glucose transport deficient and complemented with the Plasmodium falciparum hexose transporter. Activity is measured by DNA content using SYBR green in vitro.

The target in test [3] is Glucose transporter (Leishmania mexicana) (UniProt O61059). The test is described as follows: ST_JUDE_LEISH: Cytotoxicity at 2uM final concentration against transgenic Leishmania Mexicana promastigotes LmGT2 that are glucose transport deficient and complemented with the L. Mexicana glucose transporter 2. Activity is measured by DNA content using SYBR green in vitro.

Sequence of Solute carrier family 2, facilitated glucose transporter member 1 (Homo sapiens) (P11166 whole entry): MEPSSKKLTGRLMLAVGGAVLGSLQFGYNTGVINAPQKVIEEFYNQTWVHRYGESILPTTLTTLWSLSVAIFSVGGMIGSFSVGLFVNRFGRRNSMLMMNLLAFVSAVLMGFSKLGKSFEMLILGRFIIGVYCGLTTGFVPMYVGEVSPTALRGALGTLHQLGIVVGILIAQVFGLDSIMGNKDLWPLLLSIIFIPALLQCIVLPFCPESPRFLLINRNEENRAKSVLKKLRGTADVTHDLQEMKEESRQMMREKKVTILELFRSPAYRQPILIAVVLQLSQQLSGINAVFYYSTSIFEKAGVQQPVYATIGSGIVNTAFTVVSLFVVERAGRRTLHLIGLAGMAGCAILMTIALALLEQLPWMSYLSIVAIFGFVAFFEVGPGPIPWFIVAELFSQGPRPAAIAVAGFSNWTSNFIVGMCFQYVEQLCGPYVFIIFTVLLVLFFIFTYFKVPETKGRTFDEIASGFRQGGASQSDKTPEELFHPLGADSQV

As to `Cc1cc(O)c(CN(C)Cc2ccc3c(c2)OCCO3)cc1C(C)C`, the results for the inhibition in test [1], in test [2] and in test [3] were 4.86%, 5.38% and 2.54%, respectively.
For the compound `O=C(Nc1cccc(OCc2ccccc2)c1)c1ccc(CN2CCC(Cc3ccccc3)CC2)cc1`, the inhibition (in general, the relative decrease from the control value, in per cent) in test [1] is -0.83%; in test [2], -1.67%; in test [3], -0.42%.
With `O=C(NCc1ccc(F)cc1)c1cnc(N2CCN(c3ccncc3)CC2)c(Cl)c1`, the inhibition in test [1] amounted to 22.7%; in test [2], 11.6%; in test [3] it was 5.45%.
For `C=CCc1cc(Cc2cnc(N)nc2N)cc(CCC)c1O`, the inhibition in test [1] is -0.63%; in test [2], -0.27%; in test [3], -0.78%.
Consider `CC(C)CNCc1cccc(-c2ccc(CN(C(=O)NCCc3ccccc3)C3CCN(Cc4ccccc4)CC3)cc2)c1`, for which the inhibition in test [1] stood at 75.8%; in test [2] it was 79.1%; in test [3], 56.8%.
For the compound `Cc1[nH]c(/C=C2\C(=O)Nc3ccc(S(=O)(=O)Cc4c(Cl)cccc4Cl)cc32)c(C)c1C(=O)N1CCC[C@@H]1CN1CCCC1`, the inhibition was determined as 1% in test [1], 0.58% in test [2] and 2.26% in test [3].
For `CC(C)n1c(C2CCN(CC3CCN(C(=O)/C=C/c4ccc(Cl)c(Cl)c4)CC3)CC2)nc2ccccc21`, the inhibition in test [1] is 0.12%; in test [2], -1.72%; in test [3] it was -0.72%.
Take `Cc1cc(NC(=O)Nc2ccc(C(C)C)cc2)c2ccccc2n1`: the inhibition in test [1] was 0.71%; in test [2] it was 3.51%; in test [3] it was -0.45%.
Regarding `CC(C)Nc1cc(C(=O)N[C@@H](Cc2ccccc2)[C@H](O)CNC(C)(C)c2cccc(C(F)(F)F)c2)cc(N2CCCCS2(=O)=O)c1`, the figures for the inhibition in test [1], in test [2] and in test [3] were 1.42%, 2.46% and 0.9%, respectively.
Turning to `O=C(/C=C/c1ccc([N+](=O)[O-])cc1)N1CCC(NS(=O)(=O)c2ccc(F)cc2)CC1`, the inhibition is 6% in test [1], 3.96% in test [2] and 7.08% in test [3].
`CN(C)CCCNc1ncnc2c1[nH]c1ccc(Cl)cc12`: the values for the inhibition in test [1], in test [2] and in test [3] were 1.91%, 3.62% and 1.6%, respectively.
With `C=Cc1ccccc1C1(O)CCN(CCCCNC(=O)c2ccc(-c3ccc(C#N)cc3)cc2)CC1`, the inhibition is 1.27% in test [1], 1.76% in test [2] and -1.41% in test [3].
Regarding `CCOc1cccc2nc(NCCCNCc3ccc(Cl)c(Cl)c3)cc(NCCCNCc3ccc(Cl)c(Cl)c3)c12`, the values for the inhibition in test [1], in test [2] and in test [3] were -3.5%, -0.94% and -0.45%, respectively.
In the case of `Cc1cc(=NN=Cc2cccc(F)c2)c2cccc(C)c2[nH]1`, the values for the inhibition in test [1], in test [2] and in test [3] were 2.24%, 3.31% and 0.78%, respectively.
As for `COc1cc(F)c2nccc([C@@H](O)CN3CCC(NCc4ccc5c(n4)NC(=O)CS5)C(F)C3)c2c1` (some centres undefined), the inhibition in test [1] turned out to be 3.18%; in test [2], 3.06%; in test [3] it was 3.18%.
Turning to `Cc1cccc(CNc2nc(C)cc(N[C@@H](Cc3ccccc3)C(=O)NC3CCCC3)n2)c1`, the figures for the inhibition in test [1], in test [2] and in test [3] were 16.1%, 12.4% and 7.72%, respectively.
For the compound `CN1CCC(Oc2ccc(CN3CC[C@H](NC(=O)c4cc(F)cc(F)c4)C3)c3ccccc23)C1` (some centres undefined), the results for the inhibition in test [1], in test [2] and in test [3] were 7.53%, 1.81% and 3.76%, respectively.
Take `OC(c1ccccc1)C1CN(CCc2ccccc2)CCC1(O)c1ccccc1` (centres undefined): the inhibition in test [1] was 0.73%; in test [2], -1.7%; in test [3], -1.32%.
`Oc1ccc(OCc2ccccn2)cc1`: the inhibition in test [1] came to 3.05%; in test [2] it was 6.09%; in test [3], 4.04%.
On to `N#Cc1ccc(-c2ccc(C(=O)NC3CCN(CCN4CCc5c(cccc5C(F)(F)F)C4)CC3)cc2)cc1`, for which the inhibition is -0.45% in test [1], -0.02% in test [2] and 1.46% in test [3].
In the case of `CC1(C)C2C=C(CN3CCC(NC(=O)Nc4ccc(Cl)c(Cl)c4)CC3)C1CC2` (centres undefined), the inhibition in test [1] turned out to be 8.89%; in test [2], 7.57%; in test [3] it was 7.92%.
Take `COc1ccc2ncc(F)c(CCN3C[C@H](CNCc4cc(F)c5c(c4)NC(=O)CO5)[C@H](O)C3)c2n1`: the inhibition worked out at 3.52% in test [1], 4.83% in test [2] and 0.92% in test [3].
In the case of `Cc1cc(N(C)C)nc(Nc2ccc(NC(=O)c3ccc(F)cc3)cc2)n1`, the inhibition in test [1] was found to be 5.57%; in test [2] it was 8.06%; in test [3], 3.85%.
Take `Cc1cc(N[C@@H](Cc2ccccc2)C(=O)NCCOc2ccccc2)nc(NCC2CCCCC2)n1`: the inhibition in test [1] was 6%; in test [2], 6.54%; in test [3], 0.5%.
With `CC(=O)Nc1sc(C)c(C)c1CN1CCc2ccccc2C1`, the inhibition is -0.17% in test [1], 0.49% in test [2] and -1.3% in test [3].
Taken in the same sequence, the figures for `CC(C)C[C@H](Nc1ccc(C#N)c2ccccc12)C(=O)NC(C)(C)C12CC3CC(CC(C3)C1)C2` were 4.34%, 5.78% and 2.11%.
Consider `CNC(=O)NC1=NC(C)(C)N(OCCCOc2cc(Cl)c(Cl)cc2Cl)C(N)=N1`, for which the values for the inhibition in test [1], in test [2] and in test [3] were 11.5%, 11.8% and 11.6%, respectively.
The matching figures for `COc1ccc(-c2cccc(NC(=O)c3cccc(C#N)c3)c2)cc1CNC(C)C`: 9.6%, 8.42% and 5.03%.
As to `CN1CCC(Oc2ccc(CN3CC[C@H](NC(=O)c4ccc(F)c(F)c4)C3)c3ccccc23)C1` (some centres undefined), the inhibition came to 1.65% in test [1], 1% in test [2] and 2.7% in test [3].
Take `C=C(NC(=O)C1CCCCC1)C(=O)OC`: the inhibition in test [1] is -0.71%; in test [2], 2.29%; in test [3], 0.41%.
Taken in the same sequence, the figures for `COc1ccc2ccccc2c1CCCCN1CCN(CC(c2ccc(F)cc2)N2CCC2)CC1` (centres undefined) were 4.25%, 3.64% and 3.18%.
Taken in the same sequence, the figures for `Cc1cccc2nc(-c3ccc(-c4cccc(NC(=O)Nc5ccsc5)c4)s3)[nH]c12` were 0.98%, 2.82% and 1.03%.
Consider `Cc1oc(-c2ccccc2)nc1CCOc1ccc(C[C@H](Nc2ccccc2C(=O)c2ccccc2)C(=O)NCc2ccccn2)cc1`, for which the inhibition in test [1] is 4.4%; in test [2] it was 4.88%; in test [3], 4.35%.
